In experiment [1] the target is Rap guanine nucleotide exchange factor 3 (Homo sapiens) (UniProt O95398). In words: Confirmatory qHTS for agonist of cAMP-regulated guanine nucleotide exchange factor 3 (EPAC1) (AID 1645881).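 Also: EPAC1 catalysed release of BODIPY-GDP from Rap1B seen as fluorescence loss; 100% = effect of cAMP agonist control; nearly all actives have a fitted effect of over 75% in size.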 A general note: qHTS replaces the single test concentration by a dilution series.
Experiment [2] has as its target Rap guanine nucleotide exchange factor 4 (Homo sapiens) (UniProt Q8WZA2). In words: Confirmatory qHTS for agonist of cAMP-regulated guanine nucleotide exchange factor 4 (EPAC2) (AID 1645884).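 Also: nucleotide exchange releases bodipy-GDP from Rap1 and this lowers its fluorescence; % is scaled to controls: 0 for no effect and ±100 for the full control effect; nearly all actives have a fitted effect of over 65% in size.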
Experiment [3] has the same target. In words: Confirmatory qHTS for antagonist of cAMP-regulated guanine nucleotide exchange factor 4 (EPAC2) (AID 1645885). Also: nearly all actives have a fitted effect of over 25% in size. Also: potency is read from the fitted curve at half-maximal effect. As to activity change, negative = inhibition: % is scaled to controls: 0 for no effect and ±100 for the full control effect.
In experiment [4] the target is Rap guanine nucleotide exchange factor 3 (Homo sapiens) (UniProt O95398). In words: Counterscreen qHTS for antagonist of cAMP-regulated guanine nucleotide exchange factor 3 (EPAC1) (AID 1645888).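 Also: fluorescence loss as bound BODIPY-GDP is released from Rap1B; % of control where 0% means no effect.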 The method in brief:
(§1)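 Rap1B–BODIPY-GDP (250 nM) with 50 uM GDP; compounds pin-transferred to 9.74 nM–152 uM final (activator) or from 7.32 nM upwards (inhibitor). Fluorescence Ex/Em 480/540 nm read at 5 and 30 min, then after adding cAMP or buffer, at room temperature.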
On the technique in general: Counterscreens check selectivity or assay interference.

Experiment [5] has the same target. In words: Counterscreen qHTS for agonist of cAMP-regulated guanine nucleotide exchange factor 3 (EPAC1) (AID 1645889). Also: % of control where 0% means no effect; nearly all actives have a fitted effect of over 40% in size. The method in brief:
as §1

Here are results for 20 compounds from PubChem BioAssay (NCATS).

Records with an inconclusive call do not appear. Values without a mark were called inactive. Activity calls are given as the source filed them. Calls follow the shape of the dose curve; as a rule, active = well fitted curve in the direction sought with a large enough effect; inconclusive = small, poorly fitted or top-dose-only effect, or another doubt; inactive = no such curve, though single readings can be large; an effect the other way counts as inactive or inconclusive.

Chain of Rap guanine nucleotide exchange factor 3 (Homo sapiens) (O95398 whole entry, looked up): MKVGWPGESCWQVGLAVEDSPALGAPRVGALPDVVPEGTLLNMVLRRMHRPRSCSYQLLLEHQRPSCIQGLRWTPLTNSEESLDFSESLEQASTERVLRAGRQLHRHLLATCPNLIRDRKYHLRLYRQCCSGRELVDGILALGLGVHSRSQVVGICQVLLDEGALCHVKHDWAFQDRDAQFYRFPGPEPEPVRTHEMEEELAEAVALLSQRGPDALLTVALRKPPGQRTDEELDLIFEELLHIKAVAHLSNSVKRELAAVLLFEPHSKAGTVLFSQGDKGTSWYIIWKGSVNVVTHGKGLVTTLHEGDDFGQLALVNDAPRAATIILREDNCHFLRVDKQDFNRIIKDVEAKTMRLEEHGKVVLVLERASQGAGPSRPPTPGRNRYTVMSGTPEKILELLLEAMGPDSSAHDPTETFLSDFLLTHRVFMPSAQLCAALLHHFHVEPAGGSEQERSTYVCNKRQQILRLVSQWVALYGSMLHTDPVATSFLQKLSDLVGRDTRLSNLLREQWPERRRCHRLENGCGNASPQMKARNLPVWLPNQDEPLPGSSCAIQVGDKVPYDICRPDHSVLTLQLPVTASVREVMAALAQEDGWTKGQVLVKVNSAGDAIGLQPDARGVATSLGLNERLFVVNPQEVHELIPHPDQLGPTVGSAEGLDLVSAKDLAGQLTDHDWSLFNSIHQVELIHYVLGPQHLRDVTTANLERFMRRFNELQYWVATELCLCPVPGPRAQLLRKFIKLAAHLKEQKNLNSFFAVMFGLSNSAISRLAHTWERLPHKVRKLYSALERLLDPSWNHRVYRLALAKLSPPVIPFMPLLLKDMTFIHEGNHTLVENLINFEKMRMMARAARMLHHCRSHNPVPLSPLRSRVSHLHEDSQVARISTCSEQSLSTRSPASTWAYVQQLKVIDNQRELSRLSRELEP
Chain of Rap guanine nucleotide exchange factor 4 (Homo sapiens) (Q8WZA2 whole entry, looked up): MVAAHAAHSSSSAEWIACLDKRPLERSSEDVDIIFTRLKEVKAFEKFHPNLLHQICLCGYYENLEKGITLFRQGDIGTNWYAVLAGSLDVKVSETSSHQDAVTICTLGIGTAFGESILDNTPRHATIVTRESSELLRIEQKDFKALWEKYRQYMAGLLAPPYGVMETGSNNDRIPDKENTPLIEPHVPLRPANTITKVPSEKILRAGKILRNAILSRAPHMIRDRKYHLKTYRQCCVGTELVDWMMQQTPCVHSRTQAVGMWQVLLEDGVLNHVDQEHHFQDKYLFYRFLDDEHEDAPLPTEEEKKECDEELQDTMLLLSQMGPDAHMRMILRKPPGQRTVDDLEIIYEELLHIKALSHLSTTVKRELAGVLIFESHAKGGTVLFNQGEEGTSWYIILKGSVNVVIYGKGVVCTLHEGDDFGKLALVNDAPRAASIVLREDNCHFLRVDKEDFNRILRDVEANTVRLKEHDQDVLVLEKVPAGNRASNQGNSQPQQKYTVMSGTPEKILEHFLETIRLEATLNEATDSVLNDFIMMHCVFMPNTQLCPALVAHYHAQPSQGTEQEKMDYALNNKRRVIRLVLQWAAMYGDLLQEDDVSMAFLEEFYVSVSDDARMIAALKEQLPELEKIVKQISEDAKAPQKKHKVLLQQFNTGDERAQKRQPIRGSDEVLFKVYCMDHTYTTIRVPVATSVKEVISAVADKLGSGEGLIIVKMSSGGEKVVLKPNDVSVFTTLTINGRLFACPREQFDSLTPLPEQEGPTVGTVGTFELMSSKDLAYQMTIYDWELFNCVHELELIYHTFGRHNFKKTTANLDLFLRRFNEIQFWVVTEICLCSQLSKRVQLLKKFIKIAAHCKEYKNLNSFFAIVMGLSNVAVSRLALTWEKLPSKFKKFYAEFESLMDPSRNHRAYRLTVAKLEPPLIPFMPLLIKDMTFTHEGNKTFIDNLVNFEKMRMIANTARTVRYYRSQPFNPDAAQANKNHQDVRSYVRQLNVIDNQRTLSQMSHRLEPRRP

With `Cc1c([N+](=O)[O-])cnc(Sc2ccccc2)c1[N+](=O)[O-]`, the Potency result in experiment [1], in experiment [2], in experiment [3], in experiment [4] and in experiment [5] was “inactive” each time.

For `Cc1ccc(CSC2=NCCN2S(=O)(=O)c2ccc(F)cc2)cc1`, the Potency result in experiment [1] and in experiment [3] was “inactive” throughout. The activation is 1.66% [at 17.1 µM, percent relative to cAMP agonist control] in experiment [2] and 4.55% [at 30.8 µM] in experiment [5]. The activity change, negative = inhibition in experiment [4] was -7.41% [at 30.8 µM].

Turning to `CC(C)(C)C(=O)Nc1cccc(C(=O)OCc2cc(=O)n3nc(C4CCCCC4)sc3n2)c1`, the Potency entry in experiment [1], in experiment [2], in experiment [4] and in experiment [5] was “inactive” each time. Also, the outcome in experiment [3] was “inactive [at 12.7 µM]”.

Turning to `Cc1cccc(NC(=O)CSCC(=O)N(C)CCOc2ccc(Cl)cc2)c1`, the Potency result in experiment [1], in experiment [2], in experiment [3], in experiment [4] and in experiment [5] was “inactive” each time.

`COc1ccc2c(c1)c(=O)oc1c(C)c(OCc3cc(C(=O)O)oc3C)ccc12`: the Potency entry in experiment [1], in experiment [2], in experiment [3], in experiment [4] and in experiment [5] was “inactive” throughout.

As to `Cc1ccc(/C=C/C(=O)Nc2nnc(SCc3ccc(C#N)cc3)s2)o1`, the Potency result in experiment [1], in experiment [2], in experiment [3], in experiment [4] and in experiment [5] was “inactive” throughout.

As to `CCCC(=O)Oc1c(S(=O)(=O)c2ccc(C)cc2)c(C)nn1C(C)(C)C`, the Potency entry in experiment [1] and in experiment [3] was “inactive” each time. In addition, the activation in experiment [2] is 12.6% [at 17.1 µM, percent relative to cAMP agonist control]; in experiment [5], 5.13% [at 30.8 µM]. Further, in experiment [4], the activity change, negative = inhibition was -10.7% [at 30.8 µM].

As to `O=Nc1c(O)c2ccccc2c2ccccc12`, the Potency entry in experiment [1] and in experiment [3] was “inactive” each time. The activation was 0.886% [at 17.1 µM, percent relative to cAMP agonist control] in experiment [2] and 24.1% [at 30.8 µM] in experiment [5]. In addition, the activity change, negative = inhibition in experiment [4] is -4.76% [at 30.8 µM].

As to `CNc1ccc(/C=C/C(=O)c2ccc(C)cc2)cc1[N+](=O)[O-]`, the Potency entry in experiment [1] and in experiment [3] was “inactive” each time. For the same compound, the activation was -1.81% [at 17.1 µM, percent relative to cAMP agonist control] in experiment [2] and 21% [at 30.8 µM] in experiment [5]. The activity change, negative = inhibition in experiment [4] was 16.3% [at 30.8 µM].

Consider `Cc1ccc(C)c(Nc2cc(C)nc(-c3ccccc3O)n2)c1`, for which the Potency result in experiment [1] and in experiment [3] was “inactive” each time. Further, the activation in experiment [2] is 10% [at 17.1 µM, percent relative to cAMP agonist control]; in experiment [5], 7.83% [at 30.8 µM]. In addition, in experiment [4], the activity change, negative = inhibition is -8.51% [at 30.8 µM].

With `O=C(CSc1ccc(-c2ccco2)nn1)c1ccc(F)cc1`, the Potency result in experiment [1], in experiment [2], in experiment [3], in experiment [4] and in experiment [5] was “inactive” throughout.

In the case of `O=[N+]([O-])c1ccc(-n2nnnc2-c2ccccc2)c([N+](=O)[O-])c1`, the Potency entry in experiment [1], in experiment [2], in experiment [3], in experiment [4] and in experiment [5] was “inactive” in each case.

For `CCn1c(C(=O)N2CCc3ccccc3C2)cc2sccc21`, the Potency result in experiment [1], in experiment [2], in experiment [4] and in experiment [5] was “inactive” in each case. Further, the Potency in experiment [3] was 53.6 µM (active).

On to `CCCCN(C(=O)Cn1ncc(Cl)c(Cl)c1=O)c1c(N)n(CC(C)C)c(=O)[nH]c1=O`, for which the Potency entry in experiment [1] and in experiment [3] was “inactive” each time. Besides, the activation in experiment [2] is 3.26% [at 17.1 µM, percent relative to cAMP agonist control]; in experiment [5] it was 16.5% [at 30.8 µM]. In experiment [4], the activity change, negative = inhibition was -8.9% [at 30.8 µM].

Take `O=C1CC(c2c(F)cccc2Cl)c2c(ccc3ccccc23)N1` (stereo not given): the Potency result in experiment [1], in experiment [2], in experiment [3], in experiment [4] and in experiment [5] was “inactive” throughout.

Take `Cc1cc2oc(=O)c(CC(=O)O)c(C)c2c2occ(-c3ccccc3)c12`: the Potency result in experiment [1], in experiment [2], in experiment [3], in experiment [4] and in experiment [5] was “inactive” each time.

`CCOC(=O)C1CCc2c(ccc3ccccc23)N1CCC#N` (stereo not given): the Potency entry in experiment [1] and in experiment [3] was “inactive” throughout. Further, the activation in experiment [2] is 0.813% [at 17.1 µM, percent relative to cAMP agonist control]; in experiment [5] it was 2.64% [at 30.8 µM]. For the same compound, the activity change, negative = inhibition in experiment [4] is -15.2% [at 30.8 µM].

Take `CCCOC(=O)c1c(NC(=O)C2C3C=CC(C3)C2C(=O)O)sc2c1CCC(C)C2` (stereo not given): the Potency result in experiment [1] and in experiment [3] was “inactive” in each case. Further, the activation was 8.63% [at 17.1 µM, percent relative to cAMP agonist control] in experiment [2] and 40.1% [at 30.8 µM] in experiment [5]. In addition, the activity change, negative = inhibition in experiment [4] is 1.23% [at 30.8 µM].

With `CC[C@@H]1CC=C[C@H]2[C@H]1C(=O)N(Cc1ccccc1)[C@H]2c1ccc(C(F)(F)F)cc1`, the Potency entry in experiment [1], in experiment [2], in experiment [3], in experiment [4] and in experiment [5] was “inactive” throughout.

For the compound `N#C/C(=C/c1cccn1-c1cccc(C(=O)O)c1)c1ccc(F)cc1`, the Potency result in experiment [1] and in experiment [3] was “inactive” throughout. Further, the activation in experiment [2] was -0.882% [at 17.1 µM, percent relative to cAMP agonist control]; in experiment [5], 2.77% [at 30.8 µM]. In addition, in experiment [4], the activity change, negative = inhibition was -6.54% [at 30.8 µM].
